Measles CPE: protection of cells from measles virus; Measles virus-infected cells, CPE protection, absorbance; protection (pct of control), % at 4 µM; actives 1.5% (n = 140,000); in the data active = protection mostly above about 24%, no sharp cut-off; inactive = mostly below about 26%
CYP2C9 act: activators of human CYP2C9; P11712; recombinant CYP2C9, luciferin-H conversion, luminescence; active compounds read high; factor 1 = untreated enzyme, 0 = blocked; activation factor at 5 µM; actives 1.4% (n = 96,000); AID 1024;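 active = activation factor of 2 or more for CYP2C9 at a 5 µM dose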;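 also: 0 = sulfaphenazole-blocked wells and 1 = vehicle-only wells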
Target sequence (P11712 whole entry, looked up): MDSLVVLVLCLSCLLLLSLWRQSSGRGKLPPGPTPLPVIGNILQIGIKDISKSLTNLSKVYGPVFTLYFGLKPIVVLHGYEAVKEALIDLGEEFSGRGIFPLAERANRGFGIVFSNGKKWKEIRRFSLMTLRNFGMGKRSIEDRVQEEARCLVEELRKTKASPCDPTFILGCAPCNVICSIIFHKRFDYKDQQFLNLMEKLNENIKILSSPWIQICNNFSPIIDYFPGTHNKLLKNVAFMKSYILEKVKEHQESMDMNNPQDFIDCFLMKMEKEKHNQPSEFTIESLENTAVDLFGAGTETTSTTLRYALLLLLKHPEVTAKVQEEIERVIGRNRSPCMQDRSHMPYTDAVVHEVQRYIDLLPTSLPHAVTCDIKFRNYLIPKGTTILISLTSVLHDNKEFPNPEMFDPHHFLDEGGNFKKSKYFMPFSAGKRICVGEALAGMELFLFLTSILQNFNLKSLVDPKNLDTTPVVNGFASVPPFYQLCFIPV
CYP2C9 inh: human CYP2C9 inhibition; CYP2C9 Supersomes, luciferin-H conversion, luminescence; inhibition, % at 5 µM; actives 20% (n = 96,000); AID 777;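 active = blocking of liver enzyme CYP2C9 beyond about 50% at 5 µM, limit read from the data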
CYP2C19 inh: inhibitors of human CYP2C19; P33261; inhibition, % at 5 µM; actives 21% (n = 96,000); CYP2C19 Supersomes, luciferin-H EGE luminescence, 30 min;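 active = CYP2C19 inhibition above a set limit at 5 µM in the primary screen, cut at about 50% in these data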;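 also: plate controls were negative control wells for no effect and 2.5 mM tranylcypromine positive control for full effect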
CYP2C19 act: cytochrome P450 2C19 (human) activation; P33261; 96,000 tested, under 10 active; recombinant CYP2C19, luciferin-H EGE luminescence; active compounds read high; 0 = fully inhibited enzyme, 1 = untreated enzyme; activation factor at 5 µM;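 active = activation factor of at least 2 at 5 µM in the primary screen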;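 also: 0 = wells with 2.5 mM tranylcypromine and 1 = vehicle-only wells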
The depositor's hits bear a star; · = not tested or not shown. The list is not random: actives were taken first. Their share in the collection is about 22%.

SMILES	Measles CPE	CYP2C9 act	CYP2C9 inh	CYP2C19 inh	CYP2C19 act
O=C(Cc1ccccc1)n1nc(-c2ccco2)nc1SCc1ccccc1	3.6	0.7	29.5	67.9*	0.3
COc1ccc(S(=O)(=O)Nc2nc3ccccc3nc2NCc2ccc3c(c2)OCO3)cc1	9.1	·	·	·	·
COc1cccc(NC(=O)C2CCCN(S(=O)(=O)c3cccc4nsnc34)C2)c1 (centres undefined)	6.4	0.3	67.1*	50.2*	0.5
Cc1ccc(F)cc1NC(=O)Cc1ncc(C(F)(F)F)cc1Cl	4.3	0.9	7.3	50.9*	0.5
CCn1c(-c2ccc(F)cc2)cnc1SCC(=O)N1CCCCC1C (centres undefined)	11.1	0.6	39.6	62.7*	0.4
Cc1cccc(-c2noc(CN(C(=O)c3ccc4c(c3)OCO4)C(C)C)n2)c1	46.0*	0.6	37.0	6.1	0.9
Cn1ccnc1SCC(=O)Nc1cccc2ccccc12	34.2	1.6	-61.2	96.7*	0
CCC1(C(=O)OC)NC(c2ccccc2OC)C2C(=O)N(C)C(=O)C21 (centres undefined)	2.7	1.2	-23.3	-21.7	1.2
CC(C(=O)c1ccccc1)n1cnc2ccccc2c1=O (centres undefined)	5.6	0.6	38.1	35.0	0.7
CCn1c(COc2cccc(OC)c2)nnc1SCC(=O)Nc1cc(OC)ccc1OC	15.7	1.1	-13.2	46.8	0.5
Cc1cc(CN2C(=O)c3ccccc3C2=O)cc(N2CCOCC2)c1	19.4	1.6	-61.2	46.9	0.5
COc1cc2ccccc2cc1C(=O)Nc1ccccc1N1CCN(S(C)(=O)=O)CC1	4.5	0.5	47.1	50.3*	0.5
N#C/C(=C\c1ccc(Sc2ccc(Cl)cc2)o1)c1nc2ccccc2[nH]1	22.0	·	·	·	·
CCc1cc2c(SCC(=O)c3ccc(Cl)s3)ncnc2s1	7.0	0.2	82.1*	81.8*	0.2
Cc1ccccc1NC1=C(Cl)C(=O)OC1OC(C)C (centres undefined)	5.7	0.7	29.8	96.1*	0
CCCn1c(NC(=O)c2cccc(S(=O)(=O)N3CCCC3)c2)nc2ccccc21	5.0	0.6	39.5	36.9	0.6
Cc1cccc(NC(=O)CCNC(=O)c2ccco2)c1	10.3	·	·	·	·
CC1(C)Cc2c(C#N)c(SCc3ccccc3)nc(N3CCOCC3)c2CO1	13.0	0.1	88.2*	23.2	0.8
CC(C(=O)N1CCN(c2ccc(Cl)cc2)CC1)c1ncc(C(F)(F)F)cc1Cl (centres undefined)	9.1	0.7	28.8	52.2*	0.5
CCOC(=O)c1ccc(NC(=O)CCS(=O)(=O)c2ccc(Br)s2)cc1	0.3	0.5	51.3*	29.4	0.7
O=c1ccc(/C=C/c2ccccc2)nn1Cc1ccccc1	1.8	0.4	64.2*	31.1	0.7
CCCN(CCC)CCNS(=O)(=O)c1ccc2c(c1)CCN2C(=O)C1CCC1	11.4	0.6	40.0	93.5*	0.1
O=c1c(Cl)c(N2CCCCC2)cnn1-c1nc2ccccc2[nH]1	15.2	0.8	23.5	62.3*	0.4
COc1ccc(S(=O)(=O)Cc2ccc(C(=O)NCCCN(C)c3ccccc3)o2)cc1	·	0	98.0*	46.8	0.5
COc1ccc(S(=O)(=O)N2CCOCC2)cc1C(C)C	3.0	1.2	-20.7	6.1	0.9
SMILES	Measles CPE	CYP2C9 act	CYP2C9 inh	CYP2C19 inh	CYP2C19 act
O=c1[nH]c(-c2ccccc2F)nc2c1sc(=S)n2Cc1ccccc1	2.8	·	·	·	·
Cc1cc(C)n(-c2ccc(C(=O)OCC(=O)NCc3ccc(F)cc3)cc2)n1	4.9	·	·	·	·
CC(Oc1ccc(Cl)cc1Cl)c1nc(-c2ccc(NC(=O)c3cccnc3)cc2)no1 (centres undefined)	3.5	0	96.5*	63.9*	0.4
Cc1nc(Oc2ccccc2)c2oc3ccccc3c2n1	3.0	0.8	20.2	56.8*	0.4
CCOC(=O)C(C)Sc1nc2c(c(=O)[nH]c(=O)n2C)n1CCc1ccccc1 (centres undefined)	3.3	0.5	51.5*	39.9	0.6
CCc1nnc(NC(=O)[C@@H](NC(=O)c2cccc(S(=O)(=O)N(CC)CC)c2)C(C)C)s1	8.9	0.3	72.2*	79.1*	0.2
COc1ccc(OC)c(NC(=O)C2CCCN2C(=O)C2CCC(C)CC2)c1 (centres undefined)	17.8	0.4	57.2*	53.1*	0.5
Cc1cc(C)nc(NC(=O)c2cccc(Cl)c2)n1	2.5	1	2.0	5.3	0.9
COc1ccccc1NC(=O)CNC(=O)c1ccccc1C	8.6	1.3	-34.8	23.6	0.8
COc1cc(C(=O)NCC(=O)n2nc(C)cc2C)cc(OC)c1OC	9.7	1.3	-27.3	-8.5	1.1
O=C(C1CCC1)N1CCc2cc(S(=O)(=O)NC3CCCC3)ccc21	3.0	0.2	82.9*	71.5*	0.3
CC(=O)C1=NN(c2ccccc2)C(c2ccc3c(c2)OCO3)N1c1ccccc1 (centres undefined)	4.5	·	·	·	·
CCCCn1cc(SCC(=O)O)c2ccccc21	8.3	0.7	32.7	4.4	1
COc1ccc(OC)c(C(=O)COC(=O)C2CC3CCCC(C2)C3=O)c1 (centres undefined)	8.2	1.4	-44.7	50.5*	0.5
COc1ccc(-n2c(=O)c3ccccc3n(CC(=O)NC3CCCC3)c2=O)cc1	12.3	0.8	15.6	8.2	0.9
COc1ccccc1N1CCN(C(=O)CSc2nnc(NC(=O)C3CCC3)s2)CC1	2.0	0.2	81.8*	51.0*	0.5
COc1ccc(N2CCN(C(=O)COc3ccccc3)CC2)cc1	16.0	0.9	9.3	5.3	0.9
Cc1cc(NC(=O)CCNS(=O)(=O)c2cc(Br)cnc2N)ccc1Br	32.2	0.6	40.7	29.5	0.7
CCOC(=O)c1cc(CC)sc1NC(=O)c1ccc2c(c1)OCCO2	5.7	0.7	25.3	-2.6	1
Cc1ccc(S(=O)(=O)NC2=NCN(CCOC(=O)c3ccc([N+](=O)[O-])cc3)CN2)cc1	3.5	1	-2.8	-18.0	1.2
N#CC1(Cc2ccc([N+](=O)[O-])cc2)c2ccccc2C=CN1C(=O)c1ccccc1 (centres undefined)	10.7	0.3	67.6*	68.1*	0.3
COc1ccc2c(c1OC)C(=O)OC2CC(=O)c1ccc2c(c1)OCO2 (centres undefined)	12.8	0.6	42.0	55.7*	0.4
Cn1cnnc1SCC(=O)n1c2ccccc2c2ccccc21	1.2	1	1.8	34.3	0.7
Cn1c(=O)[nH]c(=O)c2c1nc(N1CCOCC1)n2CC(O)COc1ccccc1 (centres undefined)	1.4	0.2	75.4*	18.1	0.8
O=C(OCc1ccc(Cl)c(Cl)c1)c1ccccn1	5.5	0.5	53.4*	96.1*	0
O=C(NCc1ccco1)c1ccccc1-c1nc(-c2ccccc2)no1	18.5	0.5	54.1*	32.1	0.7
COc1ccc(CN(C(=O)c2ccco2)c2ccc(C)cc2)cc1OC	10.7	0.4	63.3*	65.4*	0.3
CCOC(=O)Cn1c(CN2CC(C)OC(C)C2)nc2c1c(=O)n(C)c(=O)n2C (centres undefined)	10.9	·	·	·	·
CCn1c(C(=O)N2CCC(C(=O)NCc3cccs3)CC2)cc2sccc21	6.4	1.2	-20.6	24.6	0.8
COC(=O)C1CC(=O)c2ccsc2C1 (centres undefined)	6.6	·	·	·	·
